TDP1 cell noCPT: qHTS for Inhibitors of human tyrosyl-DNA phosphodiesterase 1 (TDP1): qHTS in cells in absence of CPT; hit rate 15% among 420,000; DT40 Tdp1-/- hTDP1 cells, no CPT, ATP luminescence, 48 h; Potency, µM (series often up to 46.2 µM), inactives show at the highest dose activity change, negative = growth inhibition, most hits filed as inhibitors; note: potency is the fitted concentration of half-maximal effect; nearly all actives have a fitted effect of over 55% in size
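Growth of hTDP1-complemented DT40 Tdp1-knockout cells is measured by ATP luminescence after at least 48 hr compound exposure at 37 °C, with DMSO substituting for the 20 nM CPT used in the parallel screen.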
IL-1B inflam inh: inhibitors of inflammasome signaling (IL-1 beta secretion); THP-1 LPS/ATP IL-1B secretion, AlphaLISA, 16 h; active compounds read low; activity change, % at 57.5 µM; hit rate 4.7% among 360,000; in the data active = activity change below about -50%; inconclusive = mostly about -30% to -49%
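Secreted IL-1B measured by AlphaLISA bead assay after 16 h compound exposure of THP-1 cells; compounds (final up to 57.5 uM) added 1 h before LPS (250 ng/mL) and ATP (1.25 mM) stimulation; lower signal means less secretion.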
TDP1 cell CPT: DT40-hTDP1 cell growth loss with CPT | chicken DT40 Tdp1-/-;hTDP1 cells + 20 nM CPT, ATP luminescence, 48 h | Potency, µM (titrated, usually from 46.2 µM), inactives show at the top dose activity change, negative = growth inhibition, most hits filed as inhibitors | hit rate 12% among 420,000 | AID 686979; note: potency is the fitted concentration of half-maximal effect; nearly all actives have a fitted effect of over 55% in size
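Chicken DT40 Tdp1-/- cells stably complemented with human TDP1 were seeded at 400 cells/well in medium containing 20 nM camptothecin, exposed to pin-transferred compounds, and grown at 37 °C for at least 48 hr. Viability was read as ATP luminescence.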
HT1080NT lethal: kills 2HG-producing HT-1080-NT fibrosarcoma cells; hit rate 1.6% among 360,000; Potency, µM (titrated, usually from 46.1 µM), for the others: top-dose activity, negative = less viability, usual class: cytotoxic; AID 686970; HT-1080-NT fibrosarcoma viability, CellTiter-Glo ATP luminescence, 48 h;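 note: NT is the 2HG producing partner of a matched IDH1 knockdown line; potency is the fitted concentration of half-maximal effect; 0% = DMSO-treated cells and -100% = media-only wells without cells; nearly all actives have a fitted effect of over 55% in size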
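Luminescent CellTiter-Glo readout after 48 hours of compound exposure at 37 degrees C defined viability of HT-1080-NT cells. Activity was normalized to DMSO wells and cell-free media wells; concentration-response curves were fitted and assigned curve classes.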
uPA generation: cell surface uPA generation inhibition. Potency, µM (titrated, usually from 38.3 µM), for the others: at the top dose activity change, negative = inhibition, usual class: inhibitors. cell surface uPA generation assay, qHTS. hit rate 0.31% among 330,000; active = well fitted inhibition curve with a large enough effect; inconclusive = small, poorly fitted or top-dose-only effect; inactive = no such curve, though single readings can be large or run the other way; tested in mouse RAW 264.7 cells; note: potency is the fitted concentration of half-maximal effect; nearly all actives have a fitted effect of over 55% in size
HT1080 IDH1KD tx: toxicity to HT-1080 IDH1 knockdown cells (counter line); HT-1080 IDH1 knockdown viability, ATP luminescence, 48 h; Potency, µM (series often up to 46.1 µM), without a hit: at the top dose activity, negative = toxicity, actives largely listed as cytotoxic; hit rate 2% among 360,000; AID 686971;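 note: potency is the fitted concentration of half-maximal effect; 0% = DMSO wells and -100% = cell-free medium wells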
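HT-1080-IDH1KD cells (IDH1 knocked down), 750/well in RPMI with 5% FBS, treated with compound 48 h at 37 degrees C. Viability by CellTiter-Glo luminescence, normalised to DMSO and no-cell wells; concentration-response curves classed.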
Starred values were filed as active, the others as inactive; i = inactive; ? = inconclusive; . = not tested or not shown; [ ] = dose if it differs, or a comment. Hits are enriched below; roughly 19% of the tested compounds scored in any of these assays. Unless noted, calls come from the whole dose curve; as a rule, active = well fitted curve in the direction sought with a large enough effect; inconclusive = small, poorly fitted or top-dose-only effect, or another doubt; inactive = no such curve, though single readings can be large; an effect the other way counts as inactive or inconclusive. Unless noted, % is set by controls: 0 for no effect and ±100 for the full control effect.

SMILES	TDP1 cell noCPT	IL-1B inflam inh	TDP1 cell CPT	HT1080NT lethal	uPA generation	HT1080 IDH1KD tx
CCOc1ccc(NC(=O)N2CCC(c3nc4ccccc4[nH]3)CC2)cc1	-28%	-12	10%	-18%	1%	-10%
COc1ccc(CNC(=O)C(c2ccco2)N(C(=O)c2ccccn2)c2ccccc2)cc1 (stereo not drawn)	23µM*	-2	10µM*	0%	14%	-8%
CC(C)(C)c1ccc(OCCOCCn2c(-c3ccc(Cl)cc3)nc3ccccc3c2=O)cc1	-19%	.	-12%	.	.	.
COc1ccccc1-c1ccc2c(c1)C(C)(Cc1cccc(C#N)c1)C(=O)N2 (stereo not drawn)	16µM*	-9	21µM*	?	.	?
O=C(CNC(=S)NC(=O)c1cccs1)c1ccccc1	15µM*	-13	16µM*	14%	6%	10%
COc1ccc(C(=O)c2cn(Cc3cccc(C)c3)c3cc4c(cc3c2=O)OCO4)cc1	26µM*	.	16µM*	.	.	.
Cc1ccc(NC(=O)Cn2c(=O)n(CCCCC(=O)NCCc3ccccc3)c(=O)c3ccccc32)cc1	-17%	.	-20%	.	.	.
CCCCOc1cc(C)nc(NCc2ccccc2)n1	16µM*	20	4.1µM*	?	-2%	?
CCOc1ccc(C2=CC(=O)C[C@H](c3ccc(OC)cc3)C2)cc1	-20%	-7	-25%	0%	9%	3%
CSc1cccc(NC(=O)/C=C/c2ccco2)c1	?	-5	23µM*	-1%	-9%	1%
CC(C)CC(=O)NC(NC(=S)Nc1cccc2cccnc12)C(Cl)(Cl)Cl (stereo not drawn)	8.2µM*	-19	8.2µM*	?	-4%	?
S=C(Nc1cccc2ccccc12)NC1CCCCC1	16µM*	2	?	5%	3%	-10%
Cc1ccc(C)n1-c1c(C(=O)NCC(C)c2ccccc2)sc2ncccc12 (stereo not drawn)	18µM*	.	21µM*	.	.	.
Cc1[nH]c(=O)[nH]c(=O)c1S(=O)(=O)Nc1cccc(Cl)c1C	11%	.	-1%	.	.	.
Cc1cccc(OCCCOc2cccc3cccnc23)c1C	18µM*	-7	?	?	12%	?
COCCn1c(=S)[nH]c2cc(C(=O)NCCc3ccccc3)ccc2c1=O	?	50	15%	3%	3%	0%
Cc1ccc(-n2c(C)c(C)c3c(NCCO)ncnc32)cc1	?	-28	27%	-3%	2%	-25%
O=C1SCCN1N=Cc1ccc([N+](=O)[O-])o1	18µM*	9	8.2µM*	?	-12%	-5%
Cc1[nH]c2ccccc2c1C(=O)CN1CCN(C/C=C/c2ccccc2)CC1	18µM*	?	?	23µM*	5%	?
Cc1ccc2scc(N3CCCC(C)C3)c(=O)c2c1 (stereo not drawn)	-19%	.	-17%	.	.	.
Cc1ccc(-n2ncc3c2CC(C)(C)CC3NC(=O)CCc2cccnc2)cc1 (stereo not drawn)	16µM*	i	23µM*	0%	-1%	0%
Cc1ccc(Cl)cc1N1CCN(C(=O)COc2ccc(S(=O)(=O)NC(C)C)cc2)CC1	18µM*	-11	13µM*	-15%	?	-17%
CC(C)N(C(C)C)S(=O)(=O)c1ccc(Cl)nc1	-21%	0	-9%	14%	-2%	13%
CCCSc1ccc([C@@H]2[C@@H]3C(=O)N(C)C(=O)[C@@H]3[C@]3(C(=O)OC)CCCN23)cc1OC	?	10	18µM*	0%	2%	1%
O=C(C=Cc1ccccc1)c1cc(Br)ccc1O	?	-22	?	-1%	-5%	0%
SMILES	TDP1 cell noCPT	IL-1B inflam inh	TDP1 cell CPT	HT1080NT lethal	uPA generation	HT1080 IDH1KD tx
COc1ccccc1CNc1nc(-c2ccccc2CO)c2sccc2n1	?	-27	?	-16%	.	-22%
O=C(Nc1cc2cccc([N+](=O)[O-])c2oc1=O)c1cccs1	8%	0	6%	-2%	1%	19%
COc1cc(CNC2CCCCCCC2)cc(Cl)c1OC	?	-80*	?	-10%	-1%	?
O=[N+]([O-])c1ccc2c(c1)N([O-])C1(CCCCC1)[N+]2=O	?	.	26µM*	-22%	-3%	-3%
COC(=O)c1cc(NC(=O)CCc2c(C)nc3c(c(C)nn3C(C)(C)C)c2C)cc(C(=O)OC)c1	?	.	-20%	.	.	.
N#Cc1c(Nc2ccccc2)[n+]([O-])c2ccc(Cl)cc2[n+]1[O-]	?	-20	6.5µM*	2%	-5%	?
CC(C)(C)NC(=O)C(c1ccncc1)N(Cc1ccco1)C(=O)c1ccc(-c2ccccc2)[nH]1 (stereo not drawn)	?	39	?	18µM*	?	18µM*
CCC1CN(CC(=O)NCc2n[nH]c3c2CCCCC3)Cc2cc(OC)ccc2O1 (stereo not drawn)	?	.	17%[9.04 µM]	.	.	.
Cc1ccc2c(c1)N(C(=O)CCC(=O)NCC(C)c1ccccc1)CC(C)O2 (stereo not drawn)	?	-6	?	17%	-2%	7%
CC(=O)c1ccc(-c2cnc3c(NC=O)cc(-c4ccc(N5CCN(C)CC5)cc4)cn23)cc1	21µM*	-27	?	26µM*	.	?
COc1ccc(C2/C(=C(/O)c3ccc(F)cc3)C(=O)C(=O)N2c2ccccn2)cc1OC (stereo not drawn)	23µM*	-4	?	7%	1%	4%
O=C(NCCCn1ccnc1)c1ccc(COc2ccccc2)o1	-10%	5	-13%	3%	1%	0%
CCOc1ccccc1-c1noc(CSc2nnc(-c3ccccc3)n2-c2ccc(F)cc2)n1	13µM*	.	12µM*	.	.	.
COc1ccccc1NS(=O)(=O)c1cc(NC(=O)c2ccncc2)ccc1N1CCCC1	21µM*	-25	?	-12%	3%	-10%
COc1ccc(C(C)=O)cc1CSc1nc2ccccc2c(=O)n1-c1ccccc1	?	0	?	?	5%	-27%
